Drawing on PubChem BioAssay AID504941 (Broad Institute, 2011), this text covers outcome for 105 molecules.

The campaign covered roughly 1,200 compounds. About 170 (14%) were called active. How the calls were made is not given here. Not all results are given here. Entries with a potency or affinity are not part of this list.

The assay can be described thus: twin-arginine translocation blockade, bacterial reporter – cherry-pick, set 2, plate reader, dose response (AID 504941). To be noted: E. coli Tat transport reporter; series mostly up to 38 µM.
On to `CN(CC(=O)NCCN1CCOCC1)S(=O)(=O)c1ccc(Cl)cc1`, for which the molecule was classed as inactive.
To `COc1ccc(OC)c(NC(=O)NCc2cccnc2)c1` belongs “inactive”; to `Cc1cc(=O)[nH]c(Sc2c(-c3ccccc3)c3ccccc3[nH]c2=O)n1`, “inactive”; to `CN1CCN(c2cc3c(cc2F)c(=O)c(C(=O)O)cn3CCF)CC1`, “inactive”.
As for `CC(C(=O)NC1CCCC1)N1CCN(S(=O)(=O)c2ccc(C(C)(C)C)cc2)CC1` (stereo not given), the call was inactive.
For `Cc1ccc(S(=O)(=O)N2CCC(C(=O)Nc3nnc(C)s3)CC2)cc1`, the molecule was classed as inactive.
With `O=C(CCSc1nnc(-c2ccco2)o1)N1CCOCC1`, the molecule was called inactive.
To `CCc1ccc(-c2cc(C(=O)Nc3ccc(S(=O)(=O)NC(C)=O)cc3)c3ccccc3n2)cc1` belongs “inactive”; to `CC(=O)c1ccc(NC(=O)C2CCCN2S(=O)(=O)c2cccc3cccnc23)cc1` (stereo not given), “inactive”; to `CN(c1ccccc1)S(=O)(=O)c1cccc(NC(=O)CN2C(=O)NC3(CCCC3)C2=O)c1`, “inactive”.
On to `CC1(C)C2CCC1(C)C(NC(=O)/C=C/c1ccccc1)C2` (stereo not given), for which the result was inactive.
In the case of `COc1ccc(Nc2nc3ccccc3nc2-n2nc(C)cc2C)cc1`, the molecule was classed as inactive.
For the molecule `COc1ccccc1NC(=S)NC(=O)C(C)C`, the molecule was classed as inactive.
`COc1cc(NC(=O)C2CCCCC2)c(OC)cc1NC(=O)c1ccco1`: the molecule was called inactive.
Turning to `Cc1ccc(-c2cc(C(F)F)n3ncc(C(=O)Nc4ccc(S(=O)(=O)Nc5ccccc5C)cc4)c3n2)cc1`, the outcome was inactive.
`Oc1c(Cl)cc(Cl)cc1C1Nc2ccccc2-n2cccc21` (stereo not given): the result was inactive.
In the case of `O=C(Nc1ccc2c(c1)OCCO2)C1CCCN(S(=O)(=O)c2cccnc2)C1` (stereo not given), the call was inactive.
With `O=C(c1cccnc1)C1CCCN(Cc2nc(Cc3ccccc3)no2)C1` (stereo not given), the call was inactive.
`CN1CCN(c2ccc(S(=O)(=O)N3CCCCC3)cc2NC(=O)c2cccc([N+](=O)[O-])c2)CC1`: the molecule was classed as inactive.
In the case of `COc1c2ccoc2nc2c(OC)c(OC[C@@H](O)C(C)(C)O)ccc12`, the molecule was classed as inactive.
Regarding `Cc1ccnc(SCC(=O)c2cccs2)n1`, the molecule was classed as inactive.
In the case of `CC(=O)c1cc(CN2CCN(C3CCCCC3)C(CCO)C2)cs1` (stereo not given), the molecule was called inactive.
As to `O=C1/C(=C/c2cccnc2)Oc2cc(OS(=O)(=O)c3ccccc3)ccc21`, the outcome was inactive.
As for `COc1cccc(NC(=O)c2cccc(C(=O)Nc3cccc(OC)c3)n2)c1`, the outcome was inactive.
Consider `Cc1ccc(S(=O)(=O)NC(C)(C)CSc2nnc(Nc3ccccc3)s2)cc1`, for which the molecule was classed as inactive.
For the molecule `CN1CCC(=NNC(=O)C(=O)Nc2cccc(Br)c2)CC1`, the call was inactive.
Consider `Cc1ccc(C)c(NC(=O)CN(C)C(=O)c2cccc(S(=O)(=O)N(C)C)c2)c1`, for which the molecule was called inactive.
To `Cc1ncc(CN2CCN(CCC(C)C)C(CCO)C2)s1` (stereo not given) belongs “inactive”.
To `COc1ccc(C(=O)NC2(C(F)(F)F)C(=O)Nc3c2c(=O)[nH]c(=O)n3CCc2ccc(OC)c(OC)c2)cc1` (stereo not given) belongs “inactive”; to `CC(C)OCC(O)CN1CCN(CC(O)COc2ccc3c(c2)OCO3)CC1` (stereo not given), “inactive”.
Consider `CCCCN(C)C(=O)c1cc2cc([N+](=O)[O-])cc(OC)c2oc1=O`, for which the call was inactive.
Turning to `Cc1cccc(N(CC(=O)NC2CCCC2)C(=O)CCCC(=O)Nc2ccccn2)c1`, the result was inactive.
Take `CCCCn1c(N)c(N(CCOC)C(=O)COC(=O)C(C)Oc2ccc(Cl)cc2)c(=O)[nH]c1=O` (stereo not given): the result was inactive.
In the case of `O=C(Nc1nnc(S(=O)(=O)N2CCCCCC2)s1)c1ccccc1Br`, the call was inactive.
To `C=CCn1c(SCC(=O)NCc2ccc3c(c2)OCO3)nnc1-c1cccnc1` belongs “inactive”.
Consider `COC(=O)C[C@H]1c2cc(F)cc(F)c2S(=O)(=O)N1C1CCN(Cc2ccccc2)CC1`, for which the call was inactive.
Consider `NC(=O)C1CCN(C(=O)c2ccco2)CC1`, for which the outcome was inactive.
With `NC(=O)C1CCN(C(=O)CSc2nc3ccccc3o2)CC1`, the outcome was inactive.
Turning to `O=C(CCc1nc2cccnc2n1Cc1ccccc1)N1CCOCC1`, the molecule was classed as inactive.
Regarding `O=C(CCSc1ccccc1)N1CCN(C(=O)c2ccco2)CC1`, the call was inactive.
Turning to `CN(Cc1ccccc1)c1ncnc2sccc12`, the molecule was called inactive.
With `COC(=O)c1sccc1NC(=O)c1ccc2c(c1)OCO2`, the molecule was classed as inactive.
For the molecule `Cc1ccccc1C(=O)N1CCC(C(=O)Nc2ccccc2Cl)CC1`, the outcome was inactive.
To `Cc1ccccc1C(=O)N1CCN(c2ccc(NC(=S)NC(=O)c3cccs3)cc2)CC1` belongs “inactive”; to `O=C(CC1SCCNC1=O)Nc1cccc(Cl)c1` (stereo not given), “inactive”.
`COc1cccc(CN2CCN(Cc3cc(OC)c(OC)cc3[N+](=O)[O-])CC2)c1`: the molecule was called inactive.
For the molecule `COc1ccc(CCN2C(=O)CC(NNC(=O)c3ccc(F)cc3)C2=O)cc1OC` (stereo not given), the molecule was classed as inactive.
For `Cc1cc(C(=O)NNC(=O)c2ccc(F)cc2)c(C)s1`, the molecule was classed as inactive.
As to `Cc1nn(Cc2ccccc2)c(C)c1NC(=O)c1noc2c1CCc1ccccc1-2`, the molecule was classed as inactive.
The result for `Cc1nc(Cl)c(C(=O)NCc2ccccc2)c(C)c1Cl` reads “inactive”; that for `CCOc1cccc(=O)c2c(C)n(-c3ccc(C(=O)O)cc3)c(C)c12`, “inactive”; that for `O=C(CCCc1ccccc1)Nc1ccc2c(c1)OCCO2`, “inactive”.
Consider `O=C(O)CC(NCc1ccco1)C(=O)OCCc1ccccc1` (stereo not given), for which the call was inactive.
The result for `Cc1cc(C)c2oc(=O)cc(CN3CCN(Cc4ccc5c(c4)OCO5)CC3)c2c1` reads “inactive”; that for `C[C@H]1NC(=O)[C@@]2(C)[C@@H](c3ccccc3)[C@H]3COc4ccccc4[C@H]3N2C1=O`, “inactive”.
Turning to `CCOC(=O)[C@H]1[C@H]2COc3ccc(Cl)cc3[C@@H]2N2C(=O)[C@H](C)NC(=O)[C@@]12C`, the call was inactive.
On to `CC(=O)c1c(C)[nH]c(C(=O)CSc2nnc3ccccn23)c1C`, for which the call was inactive.
With `CC(=O)Oc1ccc2c(c1)OC(c1ccccc1)CC21CC(C)(C)NC(=S)N1` (stereo not given), the call was inactive.
In the case of `C=CCC[C@H](Cc1ccc(F)cc1)C(=O)OC[C@@H](C)NC(=O)[C@H](CC=C)CC(=O)NCCO`, the molecule was called inactive.
For the molecule `Nc1nc2n(n1)C(c1cccc(Br)c1)CC(c1ccccc1)N2` (stereo not given), the molecule was classed as inactive.
As for `COc1ccccc1N1CCN(CC(=O)Nc2ccc3c(c2)OCCO3)CC1`, the molecule was called inactive.
Consider `CC(Oc1ccc2c(-c3ccccc3)cc(=O)oc2c1)C(=O)NCCCN1CCOCC1` (stereo not given), for which the molecule was classed as inactive.
In the case of `COc1cccc(CNC(=O)CN2C(=O)CCSc3ccc(S(=O)(=O)N4CCCC4)cc32)c1`, the call was inactive.
Consider `Cc1ccc(NC(=S)NCCC2=CCCCC2)cc1`, for which the call was inactive.
As to `O=C(NCc1ccccc1)c1ccc(CS(=O)(=O)c2ccccc2)o1`, the molecule was classed as inactive.
The result for `CCC1CCCCN1Cc1nc2c(c(=O)n(C)c(=O)n2C)n1CCCc1ccccc1` (stereo not given) reads “inactive”; that for `Cc1onc(C(=O)NCc2ccc(F)cc2)c1[N+](=O)[O-]`, “inactive”.
As to `O=C(CCC1CCCCC1)NCCN1CCOCC1`, the molecule was called inactive.
On to `COCCCN=C(c1ccco1)n1c(=S)nc(-c2ccco2)n(CCCOC)c1=S`, for which the molecule was called inactive.
The result for `O=C(CN1CCC(c2nc3ccccc3s2)CC1)NCc1cccs1` reads “inactive”; that for `O=C(Nc1ccc(C(=O)O)cc1)/C(=C\C=C\c1ccccc1)NC(=O)c1ccccc1Br`, “inactive”; that for `O=C(Nc1cc(S(=O)(=O)N2CCOCC2)ccc1N1CCCC1)c1ccc(Cl)cc1`, “inactive”.
Regarding `Cc1cc(Oc2nc3c(C)cccn3c(=O)c2/C=C(\C#N)S(=O)(=O)c2ccc(Cl)cc2)ccc1Cl`, the outcome was inactive.
With `CCOC(=O)C1=C(C)Nc2ncnn2C1c1cc(Br)ccc1F` (stereo not given), the molecule was classed as inactive.
The result for `Cc1ccn(C(=O)c2ccc(NC(=O)C3CC3)cc2)n1` reads “inactive”.
On to `COc1ccc(NC(=O)C2CCN(Cc3cnn(-c4ccccc4)c3-n3cccc3)CC2)cc1OC`, for which the call was inactive.
To `O=C(CSc1cccc2cccnc12)N/N=C/c1ccncc1` belongs “inactive”.
Regarding `Clc1ccccc1CSc1nnc(-c2cccnc2)n1Cc1ccco1`, the result was inactive.
The result for `CCN(CC)CC(=O)Nc1ccc(C)cc1C(=O)c1ccccc1` reads “inactive”; that for `COc1ccccc1NC(=O)NCCCCc1ccccc1`, “inactive”; that for `COc1ccc(CCNCC(O)COc2c(C)cccc2C)cc1OC` (stereo not given), “inactive”.
Turning to `COCCNc1nc(N)c([N+](=O)[O-])c(NCC2CCCO2)n1` (stereo not given), the outcome was inactive.
Turning to `CCOC(=O)c1sc(-c2ccccc2)cc1NC(=O)Nc1ccc([N+](=O)[O-])cc1`, the result was inactive.
Turning to `O=C1c2cccc3cccc(c23)C(=O)N1CC1CCN(CC(O)COc2ccc3ccccc3c2)CC1` (stereo not given), the outcome was inactive.
The result for `Cc1cccc(OCC(O)Cn2c(=N)n(CCN3CCOCC3)c3ccccc32)c1` (stereo not given) reads “inactive”; that for `COC(=O)COc1cccc(NC(=O)c2cccc(C)c2)c1`, “inactive”.
The result for `CCCc1[nH]nc2c1C(c1ccc(OC(=O)c3ccco3)cc1)C(C#N)=C(N)O2` (stereo not given) reads “inactive”; that for `O=C1c2ccccc2NC(c2ccc(Cl)cc2Cl)N1O` (stereo not given), “inactive”.
As to `CCOc1cc(/C=N/NC(=O)C(=O)NCc2cccnc2)ccc1O`, the result was inactive.
Take `S=c1[nH]nc(-c2cccnc2)n1C1CCCCC1`: the outcome was inactive.
With `O=S(=O)(NC1CCCCC1)c1ccc(Cl)s1`, the molecule was classed as inactive.
Take `CCC(C)OC1OC(CO)C(O)C(O)C1NC(C)=O` (stereo not given): the outcome was inactive.
The result for `C[C@@H]1C(c2ccc(F)cc2)=NN(c2ccccc2)[C@H]1C(=O)N1CCOC1=O` reads “inactive”.
As to `CCN(CC)S(=O)(=O)N1CCC(C(=O)NC2CCCC2)CC1`, the result was inactive.
As to `O=C(Nc1ccccc1F)C1CCN(C(=O)Cc2ccccc2)CC1`, the outcome was inactive.
Turning to `CCOc1cc(C(=O)N2CCCN(C)CC2)cc(OCC)c1OCC`, the molecule was classed as inactive.
On to `COC(=O)c1sc(NC(=O)CSc2nnnn2-c2ccc(C)cc2C)nc1C`, for which the molecule was classed as inactive.
As to `CN1CC(c2ccccc2Cl)C2(COc3ccccc3C2=O)C12C(=O)Nc1ccccc12` (stereo not given), the molecule was called inactive.
As to `CC1(C)c2ccccc2N2CC(=O)NC21/C=C/c1ccco1` (stereo not given), the outcome was inactive.
As to `CCc1ccc(C(=O)Nc2ccc(S(=O)(=O)Nc3nc(C)cc(C)n3)cc2)o1`, the result was inactive.
To `Cc1ccc2nc(C(=O)O)c(C(=O)O)nc2c1` belongs “inactive”; to `O=C(Cn1c(=O)oc2cc(S(=O)(=O)N3CCc4ccccc43)ccc21)N1CCCCC1`, “inactive”; to `O=C(Cn1nnc(-c2ccccc2)n1)N/N=C/c1cccc([N+](=O)[O-])c1O`, “inactive”.
On to `COc1ccccc1N(CC(=O)NC1CCCC1)C(=O)c1csnn1`, for which the call was inactive.
The result for `Cc1cc(=O)oc2cc(OCC(=O)OCC(=O)N3CCc4ccccc43)ccc12` reads “inactive”.
